# Measured values published in PubChem BioAssay (NCI).
# The panel holds about 79,000 compounds, 15% with a hit somewhere; the sample as a whole holds those more often. Values without a mark were called inactive. Active and inactive are the calls of the source. Rule as the data show it: active = growth inhibition above about 70%; inactive = the rest.
# How the values were obtained:
# [1] = NCI Yeast Anticancer Drug Screen. Data for the rad52 strain (AID 147);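 also: 0% = growth of vehicle-treated control cultures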; conditions: S. cerevisiae rad52 mutant growth inhibition, stronger effect = higher value
# How it was run: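 Read-out: growth inhibition versus vehicle-treated controls. Cells were a DNA repair-deficient yeast strain treated with compounds.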
# [2] = NCI Yeast Anticancer Drug Screen. Data for the rad50EPP+ strain (AID 151);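 also: 0% = growth of vehicle-treated control cultures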; conditions: S. cerevisiae rad50 mutant strain, stronger effect = higher value
# How it was run: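 Growth inhibition read against vehicle controls in rad50EPP+ yeast, a strain altered in DNA damage repair, after compound exposure.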
# [3] = NCI Yeast Anticancer Drug Screen. Data for the rad50 strain (AID 155);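 also: 0% = growth of vehicle-only cultures of the same strain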; conditions: S. cerevisiae rad50 strain growth inhibition, stronger effect = higher value
# How it was run: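 Cells are treated with compound, grown, and their growth is then scored against vehicle-only cultures of the same repair-deficient yeast strain.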
# [4] = NCI Yeast Anticancer Drug Screen. Data for the mec2-1 strain (AID 157); conditions: S. cerevisiae mec2-1 strain, stronger effect = higher value
# How it was run: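 Yeast mec2-1 mutant treated with compound. Readout: growth inhibition vs vehicle controls.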
# [5] = NCI Yeast Anticancer Drug Screen. Data for the rad14 strain (AID 159);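 also: 0% = growth of vehicle-treated control cultures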; conditions: S. cerevisiae rad14 strain growth inhibition, stronger effect = higher value
# How it was run: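 Readout: yeast growth inhibition, referenced to vehicle-only cultures. Strain bears a defined alteration in DNA damage repair.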
# [6] = NCI Yeast Anticancer Drug Screen. Data for the sgs1 mgt1 strain (AID 161);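 also: 0% = growth of cultures given vehicle only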; conditions: S. cerevisiae sgs1 mgt1 strain, stronger effect = higher value
# How it was run: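 Inhibition of yeast growth, normalised to vehicle-treated controls, is reported for a strain bearing genetic alterations in DNA damage repair.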
# [7] = NCI Yeast Anticancer Drug Screen. Data for the CLN2oe strain (AID 163);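 also: 0% = growth of vehicle-only control cultures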; conditions: S. cerevisiae CLN2oe strain, stronger effect = higher value
# How it was run: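 Read-out: yeast growth inhibition, expressed relative to vehicle-only controls. The strain bears an engineered cell-cycle alteration.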
# [8] = NCI Yeast Anticancer Drug Screen. Data for the cln2 rad14 strain (AID 165);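 also: 0% = growth equal to vehicle treated cultures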; conditions: S. cerevisiae cln2 rad14 strain, stronger effect = higher value
# How it was run: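 cln2 rad14 yeast strain; compound exposure; growth inhibition read vs vehicle controls.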
# [9] = NCI Yeast Anticancer Drug Screen. Data for the bub3 strain (AID 167); conditions: S. cerevisiae bub3 mutant strain, stronger effect = higher value
# How it was run: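 Part of a panel of yeast mutants defective in DNA damage repair or cell cycle regulation. Each strain is grown with compound, and inhibition is calculated relative to solvent-treated cultures.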
# [10] = NCI Yeast Anticancer Drug Screen. Data for the wt2 strain (AID 169);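 also: 0% = growth of vehicle-treated yeast cultures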; conditions: S. cerevisiae wt2 strain growth inhibition, stronger effect = higher value
# How it was run: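 Read-out: growth inhibition versus vehicle-treated control cultures after compound exposure of the yeast strain.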
# [11] = NCI Yeast Anticancer Drug Screen. Data for the mlh1 strain (AID 171);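 also: 0% = growth of vehicle-treated control cultures of the same strain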; conditions: S. cerevisiae mlh1 strain growth inhibition, stronger effect = higher value
# How it was run: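 Read-out: growth inhibition versus vehicle controls. Strain: engineered yeast with a defined DNA repair or cell cycle defect, compound-treated.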
# [12] = NCI Yeast Anticancer Drug Screen. Data for the sgs1 strain (AID 173);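 also: 0% = growth of vehicle-only control cultures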; conditions: S. cerevisiae sgs1 mutant, stronger effect = higher value
# How it was run: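 Read-out: yeast growth inhibition relative to vehicle controls, following compound exposure of a strain with a defined DNA repair/cell cycle alteration.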
# [13] = NCI Yeast Anticancer Drug Screen. Data for the wt1 strain (AID 149);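 also: 0% = growth of vehicle-treated wt1 cultures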; conditions: S. cerevisiae wt1 strain (SPY 50644) growth inhibition, stronger effect = higher value
# How it was run: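 The wt1 strain was treated with compounds, and growth was compared with vehicle-treated cultures to give inhibition.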
# [14] = NCI Yeast Anticancer Drug Screen. Data for the mlh1 rad18 strain (AID 175); conditions: S. cerevisiae mlh1 rad18 strain growth inhibition, stronger effect = higher value
# How it was run: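 Yeast w/ defined DNA-repair lesions; compound exposure; growth vs vehicle controls → % inhibition.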
# [15] = NCI Yeast Anticancer Drug Screen. Data for the rad18 strain (AID 177); conditions: S. cerevisiae rad18 mutant growth inhibition, stronger effect = higher value
# How it was run: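 Readout: growth inhibition vs vehicle controls. Cells: genetically altered yeast strain, DNA repair defect.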
# [16] = at 5.0 µM (retest, dose inferred, filed as 0.5)
# [17] = at 50.0 µM (retest, dose inferred, filed as 5.0)
compound,measurement,setting,value
CCCCC(=O)c1c(O)nc2sccn2c1=O,growth inhibition,[1]; at 1.2 µM,8%
same,growth inhibition,[1]; at 3.7 µM,18%
same,growth inhibition,[1]; at 11.0 µM,64%
same,growth inhibition,[1]; at 33.0 µM,96% (active)
same,growth inhibition,[1]; at 100.0 µM,98% (active)
same,growth inhibition,[2]; at 1.2 µM,2%
same,growth inhibition,[2]; at 3.7 µM,7%
same,growth inhibition,[2]; at 11.0 µM,58%
same,growth inhibition,[2]; at 33.0 µM,94% (active)
same,growth inhibition,[2]; at 100.0 µM,95% (active)
same,growth inhibition,[3]; at 1.2 µM,14%
same,growth inhibition,[3]; at 3.7 µM,31%
same,growth inhibition,[3]; [16],30%
same,growth inhibition,[3]; at 11.0 µM,82% (active)
same,growth inhibition,[3]; at 33.0 µM,97% (active)
same,growth inhibition,[3]; [17],85% (active)
same,growth inhibition,[3]; at 50.0 µM,85.4% (active)
same,growth inhibition,[3]; at 100.0 µM,98% (active)
same,growth inhibition,[4]; at 1.2 µM,22%
same,growth inhibition,[4]; at 3.7 µM,17%
same,growth inhibition,[4]; [16],10%
same,growth inhibition,[4]; at 11.0 µM,82% (active)
same,growth inhibition,[4]; at 33.0 µM,97% (active)
same,growth inhibition,[4]; [17],88% (active)
same,growth inhibition,[4]; at 50.0 µM,85.3% (active)
same,growth inhibition,[4]; at 100.0 µM,98% (active)
same,growth inhibition,[5]; at 1.2 µM,22%
same,growth inhibition,[5]; at 3.7 µM,68%
same,growth inhibition,[5]; at 11.0 µM,98% (active)
same,growth inhibition,[5]; at 33.0 µM,98% (active)
same,growth inhibition,[5]; at 100.0 µM,98% (active)
same,growth inhibition,[6]; [16],5%
same,growth inhibition,[6]; [17],28%
same,growth inhibition,[6]; at 50.0 µM,89.2% (active)
same,growth inhibition,[7]; at 1.2 µM,9%
same,growth inhibition,[7]; at 3.7 µM,5%
same,growth inhibition,[7]; at 11.0 µM,26%
same,growth inhibition,[7]; at 33.0 µM,78% (active)
same,growth inhibition,[7]; at 100.0 µM,89% (active)
same,growth inhibition,[8]; [16],22%
same,growth inhibition,[8]; [17],37%
same,growth inhibition,[8]; at 50.0 µM,53%
same,growth inhibition,[9]; at 1.2 µM,6%
same,growth inhibition,[9]; at 3.7 µM,11%
same,growth inhibition,[9]; [16],47%
same,growth inhibition,[9]; at 11.0 µM,62%
same,growth inhibition,[9]; at 33.0 µM,94% (active)
same,growth inhibition,[9]; [17],92% (active)
same,growth inhibition,[9]; at 50.0 µM,87.2% (active)
same,growth inhibition,[9]; at 100.0 µM,96% (active)
same,growth inhibition,[10]; at 1.2 µM,7%
same,growth inhibition,[10]; at 3.7 µM,19%
same,growth inhibition,[10]; at 11.0 µM,86% (active)
same,growth inhibition,[10]; at 33.0 µM,98% (active)
same,growth inhibition,[10]; at 100.0 µM,99% (active)
same,growth inhibition,[11]; at 1.2 µM,27%
same,growth inhibition,[11]; at 3.7 µM,74% (active)
same,growth inhibition,[11]; at 11.0 µM,95% (active)
same,growth inhibition,[11]; at 33.0 µM,97% (active)
same,growth inhibition,[11]; at 100.0 µM,98% (active)
same,growth inhibition,[12]; at 1.2 µM,33%
same,growth inhibition,[12]; at 3.7 µM,55%
same,growth inhibition,[12]; at 11.0 µM,92% (active)
same,growth inhibition,[12]; at 33.0 µM,97% (active)
same,growth inhibition,[12]; at 100.0 µM,98% (active)
Clc1cc(Cc2ccc(N=C/C=C/c3ccccc3)c(Cl)c2)ccc1N=C/C=C\c1ccccc1,growth inhibition,[13]; at 1.2 µM,-5%
same,growth inhibition,[13]; at 3.7 µM,-4%
same,growth inhibition,[13]; at 11.0 µM,-5%
same,growth inhibition,[13]; at 33.0 µM,1%
same,growth inhibition,[13]; at 100.0 µM,14%
same,growth inhibition,[2]; at 1.2 µM,18%
same,growth inhibition,[2]; at 3.7 µM,-4%
same,growth inhibition,[2]; at 11.0 µM,15%
same,growth inhibition,[2]; at 33.0 µM,15%
same,growth inhibition,[2]; at 100.0 µM,21%
same,growth inhibition,[3]; at 1.2 µM,13%
same,growth inhibition,[3]; at 3.7 µM,3%
same,growth inhibition,[3]; [16],100% (active)
same,growth inhibition,[3]; at 11.0 µM,8%
same,growth inhibition,[3]; at 33.0 µM,5%
same,growth inhibition,[3]; [17],100% (active)
same,growth inhibition,[3]; at 50.0 µM,71.3% (active)
same,growth inhibition,[3]; at 100.0 µM,32%
same,growth inhibition,[4]; at 1.2 µM,17%
same,growth inhibition,[4]; at 3.7 µM,20%
same,growth inhibition,[4]; [16],100% (active)
same,growth inhibition,[4]; at 11.0 µM,9%
same,growth inhibition,[4]; at 33.0 µM,-11%
same,growth inhibition,[4]; [17],99% (active)
same,growth inhibition,[4]; at 50.0 µM,33.1%
same,growth inhibition,[4]; at 100.0 µM,19%
same,growth inhibition,[5]; at 1.2 µM,-8%
same,growth inhibition,[5]; at 3.7 µM,-20%
same,growth inhibition,[5]; at 11.0 µM,-14%
same,growth inhibition,[5]; at 33.0 µM,-19%
same,growth inhibition,[5]; at 100.0 µM,19%
same,growth inhibition,[6]; [16],-23%
same,growth inhibition,[6]; [17],88% (active)
same,growth inhibition,[6]; at 50.0 µM,62.7%
same,growth inhibition,[7]; at 1.2 µM,-3%
same,growth inhibition,[7]; at 3.7 µM,-18%
same,growth inhibition,[7]; at 11.0 µM,-20%
same,growth inhibition,[7]; at 33.0 µM,-31%
same,growth inhibition,[7]; at 100.0 µM,3%
same,growth inhibition,[9]; at 1.2 µM,-12%
same,growth inhibition,[9]; at 3.7 µM,1%
same,growth inhibition,[9]; [16],30%
same,growth inhibition,[9]; at 11.0 µM,-9%
same,growth inhibition,[9]; at 33.0 µM,-9%
same,growth inhibition,[9]; [17],86% (active)
same,growth inhibition,[9]; at 50.0 µM,54.1%
same,growth inhibition,[9]; at 100.0 µM,-7%
same,growth inhibition,[12]; at 1.2 µM,12%
same,growth inhibition,[12]; at 3.7 µM,7%
same,growth inhibition,[12]; at 11.0 µM,8%
same,growth inhibition,[12]; at 33.0 µM,8%
same,growth inhibition,[12]; at 100.0 µM,41%
same,growth inhibition,[14]; [16],100% (active)
same,growth inhibition,[14]; [17],100% (active)
same,growth inhibition,[14]; at 50.0 µM,64.7%
same,growth inhibition,[15]; at 1.2 µM,1%
same,growth inhibition,[15]; at 3.7 µM,-11%
same,growth inhibition,[15]; at 11.0 µM,-20%
same,growth inhibition,[15]; at 33.0 µM,-25%
same,growth inhibition,[15]; at 100.0 µM,24%
